Experimental findings from PubChem BioAssay (NCATS) are described below.

The structures appear in SMILES notation. Results filed as inconclusive are left out. Values without a mark were called inactive. Active and inactive are the calls of the source. Calls come from the whole dose curve.
% is set by controls: 0 for no effect and ±100 for the full control effect.

The test is described as follows: Primary qHTS for inhibitors of SARS-S pseudo-typed particle cell entry (AID 1479145). Note: nearly all actives have a fitted effect of over 45% in size. The following applies: SARS-S pseudotyped particle cell entry, luciferase reporter; series mostly up to 57.1 µM; activity change, negative = inhibition: at the top concentration.
With `CCOC(=O)/C=C(C)/C=C/C=C(C)/C=C/c1c(C)cc(OC)c(C)c1C`, the “activity change, negative = inhibition” value is 4.14%.

For `COC(=O)N/N=C/c1c[n+]([O-])c2ccccc2[n+]1[O-]`, the compound was classed as inactive.

Consider `O=C(O)[C@H](O)c1ccccc1`, for which the “activity change, negative = inhibition” value was 1.93%.

Consider `NC(N)=NCCN1CCCCCCC1`, for which the outcome was “inactive [at 0.573 µM]”.

`CC(CSC(=O)c1ccccc1)C(=O)N1C[C@@H](Sc2ccccc2)C[C@H]1C(=O)O` (stereo partly drawn): the “outcome” value was “inactive [at 26.4 µM]”.

`Cn1nnc2c(C(N)=O)ncn2c1=O`: the “activity change, negative = inhibition” value was -25.8%.

For the compound `CC[N+](C)(CC)CCOC(=O)C1c2ccccc2Oc2ccccc21`, the compound was called inactive.

With `C[C@@H]1O[C@@H](OC[C@H]2O[C@@H](Oc3c(-c4ccc(O)c(O)c4)oc4cc(O)cc(O)c4c3=O)[C@H](O)[C@@H](O)[C@@H]2O)[C@H](O)[C@H](O)[C@H]1O`, the compound was classed as inactive.

Consider `CC(C)(Oc1ccc(C2CC2(Cl)Cl)cc1)C(=O)O` (stereo not drawn), for which the outcome was inactive.

As for `CC(=O)CC(c1ccc([N+](=O)[O-])cc1)c1c(O)c2ccccc2oc1=O` (stereo not drawn), the “activity change, negative = inhibition” value is -7.99%.

Consider `CC(C)Cn1cnc2c(N)nc3ccccc3c21`, for which the “activity change, negative = inhibition” value is 3.58% [at 26.4 µM].

As to `CC(=O)CC(c1ccccc1)c1c(O)c2ccccc2oc1=O` (stereo not drawn), the compound was called inactive.

As to `O=P(O)(O)C(Sc1ccc(Cl)cc1)P(=O)(O)O`, the activity change, negative = inhibition is -6.9% [at 0.573 µM].

Regarding `CC(C)Cc1ccc(C(C)C(=O)O)cc1` (stereo not drawn), the compound was called inactive.

As to `CCCCC(O)/C=C(C)/C=C/C=C/C(=O)N1CCCC1=O` (stereo not drawn), the “activity change, negative = inhibition” value is -1.79%.

In the case of `C[C@H]1C[C@@H]2[C@H]([C@@H](O)C[C@@]3(C)[C@H]2CC[C@]3(O)C(=O)CO)[C@@]2(C)C=CC(=O)C=C12`, the call was inactive.

Consider `CCOc1cc(CC(=O)N[C@@H](CC(C)C)c2ccccc2N2CCCCC2)ccc1C(=O)O`, for which the “activity change, negative = inhibition” value was -27%.

As to `CO[C@@]1(NC(=O)CSC[C@@H](N)C(=O)O)C(=O)N2C(C(=O)O)=C(CSc3nnnn3C)CS[C@@H]21`, the compound was classed as inactive.

As to `CNC(=O)c1c(I)c(NC(C)=O)c(I)c(C(=O)O)c1I`, the compound was called inactive.

`CCn1nc(C(=O)O)c(=O)c2cc3c(cc21)OCO3`: the “activity change, negative = inhibition” value is 1.75%.

In the case of `CCCC(=O)O[C@]1(C(=O)COC(=O)CC)CC[C@H]2[C@@H]3CCC4=CC(=O)CC[C@]4(C)[C@H]3[C@@H](O)C[C@@]21C`, the “outcome” value is “inactive [at 26.4 µM]”.

Consider `c1ccc(-c2nc[nH]c2-c2ccccc2)cc1`, for which the “activity change, negative = inhibition” value was -14.6%.

Take `CCCCCCCCCCCCCCCC(=O)OC(C)C`: the “activity change, negative = inhibition” value is 3.68%.

For `CC(=O)OCC(=O)[C@@]1(OC(C)=O)[C@@H](C)C[C@H]2[C@@H]3C[C@H](F)C4=CC(=O)C=C[C@]4(C)[C@@]3(F)[C@@H](O)C[C@@]21C`, the compound was called inactive.

Consider `NS(=O)(=O)c1cc(C2(O)NC(=O)c3ccccc32)ccc1Cl` (stereo not drawn), for which the “activity change, negative = inhibition” value was -36.8%.

As for `C/C(=C(\CCO)SS/C(CCO)=C(\C)N(C=O)Cc1cnc(C)nc1N)N(C=O)Cc1cnc(C)nc1N`, the result was inactive.

Take `C[C@]12C=CC(=O)C=C1[C@@H](F)C[C@@H]1[C@@H]2[C@@H](O)C[C@@]2(C)[C@H]1CC[C@]2(O)C(=O)CO`: the compound was called inactive.

For the compound `COc1ccc2cccc(CCNC(C)=O)c2c1`, the “activity change, negative = inhibition” value was -8.97%.

Take `Cc1c(F)c(N2CCNC(C)C2)cc2c1c(=O)c(C(=O)O)cn2C1CC1` (stereo not drawn): the “activity change, negative = inhibition” value was -9.29%.

With `C[C@@H]1[C@H](O)[C@@H](C)/C=C/C=C\C=C\C=C\C=C\C=C\C=C\[C@H](O[C@@H]2O[C@H](C)[C@@H](O)[C@H](N)[C@@H]2O)C[C@@H]2O[C@](O)(C[C@@H](O)C[C@@H](O)[C@H](O)CC[C@@H](O)C[C@@H](O)CC(=O)O[C@H]1C)C[C@H](O)[C@H]2C(=O)O` (stereo in doubt), the “activity change, negative = inhibition” value is -4.95%.

Take `CN(C)CCOC(=O)C(c1ccccc1)C1(O)CCCC1` (stereo not drawn): the “activity change, negative = inhibition” value is -26.8%.

With `O=C(O)CCCCCCCC(=O)O`, the outcome was inactive.

Take `CC(=O)OC(C)C[N+](C)(C)C` (stereo not drawn): the “activity change, negative = inhibition” value was -3.72%.

Consider `CCc1cccc(CC)c1NC(=O)CN(CC(=O)O)CC(=O)O`, for which the “activity change, negative = inhibition” value was 2.56%.

In the case of `CC(C(=O)O)c1ccc(/C=C2\CCCCC2=O)cc1` (stereo not drawn), the result was inactive.

Turning to `CN1C(C(=O)Nc2ccccn2)=C(O)c2ccccc2S1(=O)=O`, the “activity change, negative = inhibition” value was -34%.

For `NCCCCCC(=O)O`, the “activity change, negative = inhibition” value was 1.01%.

Turning to `OC[C@H]1O[C@@H](Oc2ccc(O)cc2)[C@H](O)[C@@H](O)[C@@H]1O`, the “activity change, negative = inhibition” value is -38.4%.
